This note sets out measurements from PubChem BioAssay (NCATS).

Records with an inconclusive call do not appear. Entries that show only a call come without a potency. Active and inactive are the calls of the source. Calls come from the whole dose curve; as a rule, active = well fitted inhibition curve with a large enough effect; inconclusive = small, poorly fitted or top-dose-only effect; inactive = flat fitted curve, though single readings scatter.

Sequence of Calcium and integrin-binding protein 1 (Homo sapiens) (Q99828 whole entry, looked up): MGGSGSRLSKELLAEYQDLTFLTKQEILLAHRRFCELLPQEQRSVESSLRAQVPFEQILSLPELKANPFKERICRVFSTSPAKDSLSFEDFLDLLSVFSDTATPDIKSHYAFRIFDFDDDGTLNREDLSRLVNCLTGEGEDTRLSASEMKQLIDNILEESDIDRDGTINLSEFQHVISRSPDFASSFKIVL

The assay has as its target Calcium and integrin-binding protein 1 (Homo sapiens) (UniProt Q99828). The assay can be described thus: Primary qHTS for Identification of Calcium Integrin Binding Protein 1 (CIB1) Competitor (AID 1508620).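 Note: GST tagged CIB1 binding a fluorescein labelled alphaIIb integrin peptide tracer; top concentration of the series differs between compounds.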 The following applies: CIB1-GST / FITC-alphaIIb peptide fluorescence polarization; series mostly up to 114 µM. In short, it runs like this:
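CIB1-GST (1 uM final) and compound incubated 15 min at room temperature before adding FITC-alphaIIb peptide tracer (100 nM final). Competition for binding read by fluorescence polarization (ex 480, em 540) after another 15 min at room temperature.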
On the technique in general: Quantitative high-throughput screening tests each substance at several concentrations.
In the case of `COc1cccc(C2=Nn3c(nnc3-c3cc(OC)cc(OC)c3)SC2)c1`, the Potency entry was “inactive”.

As for `COc1ccc(OC)c(C2=Nn3c(nnc3-c3ccccc3OC)SC2)c1`, the Potency entry is “inactive”.

`COc1ccc(C2Oc3ccccc3C(=O)N2Cc2ccccc2)cc1COc1ccc(NC(C)=O)cc1` (stereo unspecified): the Potency entry is “inactive”.

On to `Cc1ccc(OCCn2c(CCNC(=O)C3CCNCC3)nc3ccccc32)cc1`, for which the Potency entry is “inactive”.

Turning to `CCNC(=O)c1ccc(-c2ccc3ncnc(NCc4nc(C)cs4)c3c2)o1`, the Potency result is “inactive”.

In the case of `O=C(Cc1ccccc1)Nc1sc2c(c1C(=O)Nc1ccc(Cl)cc1)CCOC2`, the Potency entry was “inactive”.

In the case of `O=C(CNC(=O)c1ccccc1)N[C@H](C(=O)Nc1cc(C(F)(F)F)ccc1Cl)c1ccccc1`, the Potency entry was “inactive”.

On to `Cc1cc2c(s1)c1cnn(Cc3c(F)ccc(F)c3F)c(=O)c1n2C`, for which the Potency entry was “inactive”.

As for `COc1ccc(C2Nc3ccccc3C(=O)N2CCc2ccccc2)cc1COc1ccc(NC(C)=O)cc1` (stereo unspecified), the Potency result is “inactive”.

Take `CC1=C(C(=O)Nc2ccccc2)C(c2ccccc2Br)N=C(Nc2nc3ccccc3o2)N1` (stereo unspecified): the Potency entry is “inactive”.

In the case of `O=S(=O)(Nc1cccc2cccnc12)c1ccc(Br)s1`, the Potency result was “inactive”.

Consider `Cc1cc(C)nc(NC(=S)N2CCN(c3ccc(Cl)c(Cl)c3Cl)CC2)c1`, for which the Potency result was “inactive”.

As for `FC(F)(F)c1cc(-c2ccc(CNc3nc(-c4ccccc4C(F)(F)F)nc4ccccc34)cc2)ccc1Cl`, the Potency result was “inactive”.

Regarding `CCOc1ccc(C(=O)Oc2ccc(-c3nc4ccccc4[nH]3)cc2)cc1`, the Potency result was “inactive”.

Take `CCOc1ccc(CCNC(=O)C2(c3ccccc3)CC2)cc1OCC`: the Potency entry is “inactive”.

Turning to `CCOC(=O)c1c(-c2ccccc2)no[n+]1[O-]`, the Potency entry is “inactive”.
